Assay outcomes from PubChem.
Sm TGR block: qHTS Assay for the Inhibitors of Schistosoma Mansoni Peroxiredoxins. 360,000 compounds, 3% hits. Potency, µM (top dose mostly 114 µM), for inactives: at the top dose activity change, negative = inhibition, hits mostly inhibitors. AID 485364, 2010. purified TGR, DTNB reduction, TNB absorbance 405 nm. Schistosoma mansoni thioredoxin glutathione reductase (TGR), Q962Y6; note: nearly all actives have a fitted effect of over 60% in size
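Kinetic colorimetric format: TGR-catalysed, NADPH-driven DTNB reduction monitored via TNB absorbance. Enzyme dispensed at 20 nM; compound exposure 15 min at room temperature before reaction start.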
AMA1 RON2 block: qHTS for Inhibitors of AMA1-RON; Towards Development of Antimalarial Drug Lead: Primary Screen | Potency, µM (titrated, usually from 58.2 µM), without a hit: top-dose activity change, negative = inhibition, actives largely listed as inhibitors | AID 720542, 2013 | 360,000 compounds, 0.2% hits | Plasmodium falciparum AMA1 (3D7) - RON2 peptide interaction | AlphaScreen AMA1-biotinylated RON2 peptide binding;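 note: 0% = vehicle wells and -100% = peptide control; nearly all actives have a fitted effect of over 45% in size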
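AMA1 (3D7) with his tag at 25 nM final met compounds first, then biotinylated RON2 peptide at 25 nM; detection used donor plus acceptor beads, 10 µg/mL apiece, read by AlphaScreen after 30 min at room temperature.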
RE007 growth inh: qHTS Assay for Inhibitors of the HIV-1 protein Vpr | S. pombe RE007 Vpr strain, BacTiter-Glo ATP luminescence, 24 h | Potency, µM (doses to about 92.2 µM), without a hit: top-dose activity change, negative = less growth, most hits filed as inhibitors | 360,000 compounds, 0.21% hits | AID 651644, 2012; active = well fitted falling curve with a large enough effect; inconclusive = small, poorly fitted or top-dose-only effect; inactive = no such curve, though single readings can be large or run the other way; note: nearly all actives have a fitted effect of over 50% in size
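Fission yeast RE007 carrying one integrated HIV-1 vpr copy, seeded at OD 0.01 in PMG+AL medium with 23 nL pinned compound. Grown 24 h at 30 degrees; viability read by BacTiter-Glo luminescence after 5 min.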
LmPK inh: qHTS Assay for Inhibitors of Leishmania Mexicana Pyruvate Kinase (LmPK); Q27686; purified LmPK, Kinase-Glo ATP luminescence, 1 h; Potency, µM (doses to about 57.5 µM), for the others: at the top dose activity change, negative = inhibition, most hits filed as inhibitors; 290,000 compounds, 0.37% hits
Target sequence (Q27686 whole entry, looked up): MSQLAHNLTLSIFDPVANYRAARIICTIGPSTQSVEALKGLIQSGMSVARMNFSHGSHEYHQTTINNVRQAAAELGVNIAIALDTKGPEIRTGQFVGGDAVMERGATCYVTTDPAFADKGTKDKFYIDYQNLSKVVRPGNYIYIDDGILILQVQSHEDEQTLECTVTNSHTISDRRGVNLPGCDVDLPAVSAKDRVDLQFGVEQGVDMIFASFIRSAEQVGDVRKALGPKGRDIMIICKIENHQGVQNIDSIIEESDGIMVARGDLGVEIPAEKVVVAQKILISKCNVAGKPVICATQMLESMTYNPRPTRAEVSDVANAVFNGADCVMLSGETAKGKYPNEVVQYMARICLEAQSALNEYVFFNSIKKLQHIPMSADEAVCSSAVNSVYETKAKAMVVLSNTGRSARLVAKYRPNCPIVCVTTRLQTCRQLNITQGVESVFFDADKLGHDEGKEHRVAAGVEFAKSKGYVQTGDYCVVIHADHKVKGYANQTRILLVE
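Kinase-Glo luminescence read after 1 h RT reaction of 0.1 nM LmPK with 0.5 mM PEP and 0.1 mM ADP. Activity scaled between uninhibited and enzyme-free controls.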
TbPYK inhibitor: qHTS of Trypanosoma Brucei Inhibitors; Potency, µM (top dose mostly 76.8 µM), for the others: top-dose activity, negative = inhibition, hits mostly inhibitors; TbPYK enzyme, Kinase-Glo Plus ATP luminescence, 45 min; pyruvate kinase (Trypanosoma brucei), Q57TT1; 410,000 compounds, 0.12% hits; note: nearly all actives have a fitted effect of over 50% in size
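Luminescent Kinase-Glo Plus end-point after 45 min room-temperature reaction of T. brucei pyruvate kinase started with 130 uM ADP (final). Buffer TEA 50 mM pH 7.2 with KCl, MgCl2, BSA, Tween-20; titration-based qHTS with fitted concentration-effect curves.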
* marks the source's active call; other numbers are inactive results; [ ] = dose if it differs, or a comment. Shown are actives, neighbours in structure and some others; about 3.2% of the full set was active somewhere. Unless noted, calls come from the whole dose curve; as a rule, active = well fitted curve in the direction sought with a large enough effect; inconclusive = small, poorly fitted or top-dose-only effect, or another doubt; inactive = no such curve, though single readings can be large; an effect the other way counts as inactive or inconclusive. Unless noted, % is set by controls: 0 for no effect and ±100 for the full control effect; potency is the fitted concentration of half-maximal effect.

Results for Cn1c(=O)c(/C=C/c2ccccc2)nc2ccccc21 ?
Sm TGR block: 2%; AMA1 RON2 block: 55%; LmPK inh: -8%; TbPYK inhibitor: -5%

What do the screens show for `Cc1c(Cl)cnc(NC(=O)COC(=O)/C=C/c2ccco2)c1Cl`?
Sm TGR block: 10µM*; AMA1 RON2 block: 1%; RE007 growth inh: 2%; TbPYK inhibitor: -22%

How did CCN1C(=O)/C(=C/c2nc3ccccc3c(=O)[nH]2)c2ccccc21 do in these assays?
Sm TGR block: -16%; AMA1 RON2 block: -12%; RE007 growth inh: -8%; LmPK inh: -1%; TbPYK inhibitor: 2%

What do the screens show for `CCc1cc2c(=O)n(Cc3ccco3)c(SCc3c(C)noc3C)nc2s1`?
Sm TGR block: 11µM*; AMA1 RON2 block: 9%; RE007 growth inh: -5%; LmPK inh: -1%; TbPYK inhibitor: -6%

Results for O=S(=O)(N/N=C/c1ccc(N2CCOCC2)cc1)c1ccccc1 ?
Sm TGR block: 35µM*; AMA1 RON2 block: 0%; RE007 growth inh: 22%; LmPK inh: 2%; TbPYK inhibitor: -2%

What do the screens show for `COC(=O)C1=C(C(=O)OC)[C@@H]2N(C)c3ccc(OC)cc3[C@@]23C[C@@H](C(=O)OC)N(S(=O)(=O)c2cccs2)C3=N1`?
LmPK inh: 0%[11.5 µM]

What do the screens show for `CCCS(=O)(=O)c1nc(S(=O)(=O)c2ccc(C)cc2)c(NC(C)c2ccccc2)s1` (stereo not drawn)?
Sm TGR block: 5µM*; TbPYK inhibitor: -11%

Results for C=C1NC(=O)c2cc(CN(C)c3ccc(C(=O)N[C@@H](CCC(=O)O)C(=O)O)s3)ccc2N1 ?
TbPYK inhibitor: 9%

Results for O=C1NC(=Nc2ccc3ccccc3c2)S/C1=C/c1ccco1 ?
Sm TGR block: 28µM*; AMA1 RON2 block: -8%; RE007 growth inh: -30%; LmPK inh: 3%; TbPYK inhibitor: -12%

What do the screens show for `COC(=O)CN1C(=O)S/C(=C/c2ccc(N3CCCCC3)o2)C1=O`?
Sm TGR block: 7.1µM*; AMA1 RON2 block: 45%; RE007 growth inh: -25%; LmPK inh: 1%; TbPYK inhibitor: -27%

Results for CN(C)CCCN(C(=O)c1ccc2c(c1)OCCO2)c1nc2cc3c(cc2s1)OCO3 ?
Sm TGR block: -19%; AMA1 RON2 block: -13%; RE007 growth inh: -1%; LmPK inh: -1%; TbPYK inhibitor: -3%

Results for COCCNC(=O)c1cnn(-c2ccc(C)cc2C)c1C1CCN(C(=O)OC(C)(C)C)CC1 ?
Sm TGR block: 1%; TbPYK inhibitor: 3%

What do the screens show for `Cc1ccc(C(=O)Nc2ccc3oc(-c4ccccc4C)nc3c2)cc1`?
Sm TGR block: 1%; TbPYK inhibitor: -7%

How did CCN(CC)c1ccc(NC(=S)Nc2ccc(F)cc2)cc1 do in these assays?
Sm TGR block: -18%; AMA1 RON2 block: 32µM*; RE007 growth inh: -7%; LmPK inh: -9%; TbPYK inhibitor: -6%

How did CCN(c1cccc(C)c1)S(=O)(=O)c1ccc2[nH]cc(C(=O)NCCCOC)c(=O)c2c1 do in these assays?
Sm TGR block: 2%; TbPYK inhibitor: -3%

Results for COc1cc(NC(=O)C2CCN(C(=O)c3sc4nc[nH]c(=O)c4c3C)CC2)cc(OC)c1OC ?
Sm TGR block: 1%; TbPYK inhibitor: -11%

Results for Cc1nc(Cl)nc(N(C)c2ccccc2)c1[N+](=O)[O-] ?
Sm TGR block: 4.5µM*; AMA1 RON2 block: -14%; RE007 growth inh: -24%; LmPK inh: -8%; TbPYK inhibitor: -2%

How did CCOc1ccc(C(=O)NCC(=O)OCc2cc(C(C)=O)ccc2OC)cc1 do in these assays?
Sm TGR block: 7.1µM*; AMA1 RON2 block: -6%; RE007 growth inh: 4%; LmPK inh: -1%; TbPYK inhibitor: -1%
